We go through 34 compounds from PubChem BioAssay (Tox21).

Records with an inconclusive call do not appear. Unmarked numbers belong to inactive results. Active and inactive are the calls of the source. Unless noted, the call rests on the fitted dose curve; in most records, active means well fitted curve in the direction sought with a large enough effect in the repeat runs; inconclusive means weak or mixed curves; inactive means no such curve, though single readings can be large; an effect the other way counts as inactive or inconclusive.

A short description of assay [1]: qHTS assay to identify small molecule antagonists of the estrogen related receptor (ERR) signaling pathway from Tox21 library - cell viability counter screen (AID 1224834). Further: nearly all actives have a fitted effect of over 30% in size. In a few lines:
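Viability readout (CellTiter-Fluor fluorescence, 30 min at 37 C) multiplexed with the ERR assay; cells treated 17.5 h at 37 C with compounds delivered in DMSO.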
For orientation: qHTS replaces the single test concentration by a dilution series.

The target in assay [2] is Luciferin 4-monooxygenase (Photinus pyralis) (UniProt P08659). The assay can be described thus: qHTS assay to identify small molecule inhibitors of firefly luciferase (AID 1224835). Further: nearly all actives have a fitted effect of over 25% in size. Further: potency means the concentration at half of the fitted maximal effect. In a few lines: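 Biochemical qHTS: compounds run as interplate titrations against purified firefly enzyme, with D-luciferin and ATP each at its KM concentration. Light output recorded by CCD imaging.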

Assay [3] in a line: qHTS assay to identify small molecule agonists of the constitutive androstane receptor (CAR) signaling pathway - cell viability counter screen (AID 1224836). Further: series mostly up to about 92 µM; nearly all actives have a fitted effect of over 45% in size. The method, boiled down:
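HepG2-CYP2B6-hCAR, 2500 cells/well, 4 h pre-incubation; cpd 15 conc + PK11195 0.75 uM final; 23 h, 37 C/5% CO2; CellTiter-Fluor, fluorescence.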

For assay [4], the target named is Nuclear receptor subfamily 1 group I member 3 (Homo sapiens) (UniProt Q14994). Briefly: qHTS assay to identify small molecule antagonists of the constitutive androstane receptor (CAR) signaling pathway (AID 1224838).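 Further: HepG2 cells stably expressing hCAR with CYP2B6 luciferase reporter stimulated by CITCO; nearly all actives have a fitted effect of over 40% in size.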 Further: potency means the concentration at half of the fitted maximal effect. In a few lines: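 Quantitative HTS in double-stable HepG2-CYP2B6-hCAR cells. After 4 h plating, cells get compound (15 concentrations) and CITCO at 50 nM final, incubate 24 h at 37 C, then ONE-Glo luminescence is read.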

Assay [5] has the same target. Briefly: qHTS assay to identify small molecule agonists of the constitutive androstane receptor (CAR) signaling pathway (AID 1224839).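 Further: HepG2 cells stably carrying human CAR and a CYP2B6 luciferase reporter; series mostly up to about 92 µM; nearly all actives have a fitted effect of over 15% in size.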 In a few lines:
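HepG2-CYP2B6-hCAR cells, 2500/well, 4 h pre-incubation; compounds 15 conc.; PK11195 0.75 uM final; 24 h, 37 C/5% CO2; ONE-Glo luciferase read.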

The nature of assay [6]: qHTS assay to identify small molecule antagonists of the estrogen related receptor signaling pathway with the pleiotropic PPARgamma coactivator (PGC) from Tox21 10K library - cell viability counter screen (AID 1224840; active means well fitted cell-killing curve with a large enough effect in the repeat runs, not every such curve was filed as active; further: nearly all actives have a fitted effect of over 40% in size). In a few lines:
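Compounds in DMSO, alongside positive and negative controls, were pinned onto PGC/ERR cells (2,000 per well). Exposure lasted 17.5 hours at 37 C, followed by a 30-minute CellTiter-Fluor incubation and fluorescence reading.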

Assay [7] is described as follows: qHTS assay to identify small molecule antagonists of the constitutive androstane receptor (CAR) signaling pathway - cell viability counter screen (AID 1224837). Further: series mostly up to about 92 µM; nearly all actives have a fitted effect of over 45% in size. The method, boiled down:
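Fluorescence from CellTiter-Fluor served as the viability signal. Human hepatoma HepG2 cells stably bearing hCAR and CYP2B6-2.2kb received compound plus CITCO (50 nM final) for 23 hr.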

A short description of assay [8]: qHTS assay to identify small molecule antagonists of the estrogen related receptor signaling pathway with the pleiotropic PPARgamma coactivator (PGC) from Tox21 10K library (AID 1224841; call rule not given here; further: series mostly up to about 92 µM; actives are mostly falling curves and most rising ones were filed inactive; nearly all actives have a fitted effect of over 50% in size). The method, boiled down: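 Compound exposure ran 18 hours at 37 C in PGC/ERR cells (2,000/well) that had first rested 6 hours in a 37 C/5% CO2 incubator. Luciferase activity was then detected with One-Glo after a 30-minute room-temperature step.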

Assay [9] can be described thus: qHTS assay to identify small molecule agonists of the estrogen related receptor signaling pathway with the pleiotropic PPARgamma coactivator (PGC) from Tox21 10K library (AID 1224842). Further: nearly all actives have a fitted effect of over 15% in size. In a few lines: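 PGC/ERR reporter cell line, 2,000 cells per well, incubated 6 h at 37 C before 23 nL compound in DMSO was added. After 18 h at 37 C, One-Glo luminescence read following 30 min at room temperature.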

Chain of Nuclear receptor subfamily 1 group I member 3 (Homo sapiens) (Q14994 whole entry, looked up): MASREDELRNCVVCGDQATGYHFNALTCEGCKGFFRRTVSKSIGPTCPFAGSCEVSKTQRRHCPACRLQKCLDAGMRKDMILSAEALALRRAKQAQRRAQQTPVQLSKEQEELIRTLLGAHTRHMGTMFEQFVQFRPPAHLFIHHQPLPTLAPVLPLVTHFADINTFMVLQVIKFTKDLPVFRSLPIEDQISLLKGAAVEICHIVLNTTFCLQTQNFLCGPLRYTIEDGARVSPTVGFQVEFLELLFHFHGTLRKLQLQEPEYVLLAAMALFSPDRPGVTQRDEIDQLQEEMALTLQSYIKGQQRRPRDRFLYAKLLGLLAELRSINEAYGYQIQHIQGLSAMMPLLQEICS
Chain of Luciferin 4-monooxygenase (Photinus pyralis) (P08659 whole entry, looked up): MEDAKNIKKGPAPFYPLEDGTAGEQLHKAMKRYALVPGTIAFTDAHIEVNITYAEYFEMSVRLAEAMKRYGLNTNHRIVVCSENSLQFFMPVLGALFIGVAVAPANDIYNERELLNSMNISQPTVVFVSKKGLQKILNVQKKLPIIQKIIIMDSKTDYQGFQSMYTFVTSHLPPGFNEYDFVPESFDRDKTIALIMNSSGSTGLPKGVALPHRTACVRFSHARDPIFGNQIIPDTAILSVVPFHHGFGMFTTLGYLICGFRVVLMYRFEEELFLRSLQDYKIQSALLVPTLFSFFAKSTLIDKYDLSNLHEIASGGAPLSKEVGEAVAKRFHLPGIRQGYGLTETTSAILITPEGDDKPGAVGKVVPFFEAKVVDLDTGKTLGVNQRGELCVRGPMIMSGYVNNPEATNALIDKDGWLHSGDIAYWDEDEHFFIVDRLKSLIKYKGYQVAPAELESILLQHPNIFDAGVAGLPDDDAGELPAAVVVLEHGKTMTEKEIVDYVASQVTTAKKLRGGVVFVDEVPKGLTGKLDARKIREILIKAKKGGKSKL

As to `O=C1C=CCCC1`, the Potency result in [1], in assay [2], in [3], in assay [4], in [5] and in assay [6] was “inactive” in each case.
Turning to `OCCc1ccncc1`, the Potency entry in assay [1], in [2], in [3], in assay [7], in assay [6] and in [8] was “inactive” each time. The Potency result in assay [9] was “inactive”.
With `CC/C=C/CCO`, the Potency entry in assay [1], in assay [2], in [3], in assay [7], in assay [6] and in assay [8] was “inactive” each time. Moreover, the Potency entry in [9] was “inactive”.
For `CCCCCCCCCCCC(=O)OCC`, the Potency result in [1], in assay [2], in assay [3], in assay [7] and in assay [6] was “inactive” in each case.
Consider `CC(O)CN` (stereo unspecified), for which the Potency result in assay [1], in assay [2], in assay [3], in [7], in assay [8] and in assay [9] was “inactive” throughout.
Turning to `CC(C)=CCC/C(C)=C/C=N/O`, the Potency entry in [1], in assay [2], in assay [3], in assay [4], in assay [5] and in assay [6] was “inactive” throughout.
As for `CC(Cc1ccccc1)(NC(=O)CN)c1ccccc1` (stereo unspecified), the Potency entry in assay [1], in assay [2], in assay [3], in assay [7] and in [6] was “inactive” in each case.
Consider `CCc1c(C)[nH]c2c1C(=O)C(CN1CCOCC1)CC2` (stereo unspecified), for which the Potency entry in assay [1], in [2], in [3], in [7] and in assay [6] was “inactive” throughout.
As for `COc1ccc(CN(CCN(C)C)c2ncccn2)cc1`, the Potency result in [1], in [2], in assay [3], in assay [7] and in assay [6] was “inactive” each time.
Take `CC(C)Cc1nccs1`: the Potency entry in assay [1], in assay [2], in assay [3], in [4], in assay [5] and in assay [6] was “inactive” in each case.
In the case of `CCOC(C)OCC`, the Potency entry in assay [1], in assay [2], in [3], in [7] and in assay [6] was “inactive” throughout.
With `C=CC(=O)NC(C)(C)C`, the Potency result in [1], in [2], in assay [3], in assay [4], in assay [5] and in [6] was “inactive” throughout.
As for `Nc1ccc(F)cc1F`, the Potency entry in [1], in assay [2], in assay [3], in assay [4] and in [5] was “inactive” throughout.
As for `CC1(C)CC(=O)CC(C)(C)N1`, the Potency result in assay [1], in [2], in assay [3], in assay [7] and in assay [6] was “inactive” each time.
On to `CCC(C)C1N=C(C)C(C)S1` (stereo unspecified), for which the Potency result in [1], in assay [2], in [3], in assay [7], in [8] and in assay [9] was “inactive” each time.
For `Cc1ccc(NC=O)c(C)c1`, the Potency entry in assay [1], in assay [2], in [3], in [7] and in assay [6] was “inactive” each time.
For `N#C[C@@H]1CC(F)(F)CN1C(=O)CNC1CC2CCC(C1)N2c1ncccn1` (stereo partly specified), the Potency entry in assay [1], in [2], in assay [3], in assay [7], in [6] and in assay [8] was “inactive” each time. The Potency entry in assay [9] was “inactive”.
Consider `CCC1=C(C)CN(C(=O)NCCc2ccc(S(=O)(=O)NC(=O)NC3CCC(C)CC3)cc2)C1=O` (stereo unspecified), for which the Potency result in [1], in assay [2], in assay [3], in [7], in [6] and in assay [8] was “inactive” throughout. The Potency entry in assay [9] was “inactive”.
For `N#CCCCC(C#N)CCC#N` (stereo unspecified), the Potency result in assay [1], in [2], in assay [3], in assay [7], in [6] and in assay [8] was “inactive” throughout. Also, the Potency entry in [9] was “inactive”.
On to `CCCC(=O)OCCC(C)C`, for which the Potency result in [1], in [2], in assay [3], in assay [7] and in [6] was “inactive” in each case.
For the compound `CC(CN=Cc1ccccc1O)N=Cc1ccccc1O` (stereo unspecified), the Potency result in [1], in assay [2], in assay [3], in [4], in [5] and in [6] was “inactive” in each case.
With `CC1=C(C)C(=O)C(C(CCCCCC(=O)O)c2ccccc2)=C(C)C1=O` (stereo unspecified), the Potency entry in [1], in assay [2], in assay [3], in assay [7] and in [6] was “inactive” throughout.
Turning to `O=[N+]([O-])c1ccccc1CCO`, the Potency result in assay [1], in assay [2], in [3], in assay [7] and in assay [6] was “inactive” throughout.
For the compound `O=c1[nH][nH]c2ccccc12`, the Potency entry in assay [1], in assay [2], in assay [3], in assay [5] and in assay [6] was “inactive” each time. Moreover, the Potency in [4] is 55.5 µM (active).
In the case of `CC1(C)C(=O)NC(=O)N1CO`, the Potency result in assay [1], in [2], in assay [3], in assay [4], in assay [5] and in [6] was “inactive” each time.
Regarding `CO[C@@H]1[C@@H](O[C@@H]2O[C@H](C)[C@@H](O[C@H]3C[C@@](C)(O)[C@@H](O)[C@H](C)O3)[C@H](N(C)C)[C@H]2O)[C@@H](CC=O)C[C@@H](C)[C@@H](O[C@@H]2CC[C@H](N(C)C)[C@@H](C)O2)/C=C/C=C/C[C@@H](C)OC(=O)C[C@H]1OC(C)=O`, the Potency result in assay [1], in [2], in [3], in [4], in assay [5] and in assay [6] was “inactive” throughout.
On to `Clc1nc2ccccc2nc1Cl`, for which the Potency result in assay [1], in assay [2], in [3], in assay [7] and in assay [6] was “inactive” each time.
On to `C=C[Si]1(C)O[Si](C)(C=C)O[Si](C)(C=C)O[Si](C)(C=C)O1` (stereo unspecified), for which the Potency result in assay [1], in [2], in assay [3], in assay [4], in assay [5] and in assay [6] was “inactive” throughout.
Regarding `Cc1cccc(C)c1NC(=O)CN1CCCC1`, the Potency entry in [1], in assay [2], in assay [3], in [7] and in assay [6] was “inactive” each time.
`OCCCO`: the Potency entry in assay [1], in [2], in assay [3], in assay [7] and in assay [6] was “inactive” each time.
As for `CC/C=C\CCO`, the Potency result in [1], in assay [2], in assay [3], in assay [7], in assay [6] and in assay [8] was “inactive” throughout. Further, in [9], the Potency result is “inactive”.
Turning to `O=C1OC(=O)C2CC=CCC12` (stereo unspecified), the Potency result in [1], in [2], in [7], in assay [4], in assay [5] and in assay [6] was “inactive” throughout.
For `CCN(CCCCOC(=O)c1ccc(OC)c(OC)c1)C(C)Cc1ccc(OC)cc1` (stereo unspecified), the Potency result in assay [1], in assay [2], in [3], in assay [4], in [5] and in assay [6] was “inactive” in each case. Besides, the Potency entry in assay [8] and in [9] was “inactive” in each case.
As for `COc1ccc(/C=C/S(=O)(=O)NC(=O)c2ccc(C)cc2Cl)cc1`, the Potency entry in assay [1], in assay [3] and in [6] was “inactive” each time. Moreover, the Potency in [2] is 79.6 µM (active).
